We go through 40 compounds from PubChem BioAssay (Tox21).

Molecules are shown by their SMILES. Values joined by “and” are separate entries in the source; they are usually repeats but may differ in a detail not shown here. Equal values may be shown once. Results filed as inconclusive are left out. A number with no mark means an inactive call. Active and inactive are the calls of the source. Calls come from the whole dose curve; as a rule, active = well fitted inhibition curve with a large enough effect in the repeat runs; inconclusive = weak or mixed curves; inactive = no such curve, though single readings can be large or run the other way.
% is set by controls: 0 for no effect and ±100 for the full control effect; potency is the fitted concentration of half-maximal effect.

This test in a line: qHTS assay to identify small molecule antagonists of the estrogen related receptor (ERR) signaling pathway from Tox21 library (AID 1224848). Note: nearly all actives have a fitted effect of over 50% in size. The note with it: ERR reporter cell line, luciferase antagonist mode, 18 h; series mostly up to 92.4 µM; activity, negative = inhibition: at the top concentration. The source says: U.S. Tox21 Program National Center for Advancing Translational Sciences [NCATS] NIH Chemical Genomics Center [NCGC] U.S. Environmental Protection Agency [EPA] National Institutes of Environmental Health Sciences [NIEHS] National Toxicology Program [NTP] U.S. Food and Drug Administration [FDA] Tox21 Assay Overview: Estrogen related receptors (ERRs), the first orphan nuclear receptors discovered, play an important role in the control of cellular energy metabolism. ERRs are required for high-energy production in response to the environmental challenges. ERR-alpha was also identified as an adverse marker for breast cancer progression; ERR-alpha-positive tumors have a poor prognosis. To screen and to identify environmental compounds that perturb the ERR signaling pathways could provide valuable information for potential therapeutic or preventive measures in the treatment of metabolic disease. For identifying ERR antagonists, ERR cell line (provided by NTP) has been used to screen Tox21 10K library.
Tox21 Assay Protocol Summary: The ERR cells were dispensed at 2,000 cells/5 ul/well in 1536-well white plates using a Multidrop dispenser. After the assay plates were incubated at a 37 C/5% CO2 incubator for 6 hours, 23 nL of compounds dissolved in DMSO, positive and negative controls or DMSO only was transferred to the assay plate by a pin tool. The plates were incubated at 37 C for 18 hours. 4 ul/well of One-Glo reagent was added into the assay plates using a Flying Reagent Dispenser. After 30-minute incubation at room temperature, the luminescence intensity in the plates was measured using a ViewLux plate reader.
Consider `C#CCC1=C(C)C(OC(=O)C2C(C=C(C)C)C2(C)C)CC1=O` (stereo not given), for which the Potency is 48.2 µM (active).
With `O=Cc1ccccc1`, the “activity, negative = inhibition” value is 11.2%.
On to `O=[N+]([O-])C(Br)Br`, for which the “activity, negative = inhibition” value was 7.81%.
Consider `O=C1C[C@@H]2OCC=C3CN4CC[C@]56c7ccccc7N1[C@H]5[C@H]2[C@H]3C[C@H]46`, for which the “activity, negative = inhibition” value was -2.8% [at 42.5 µM].
Consider `c1ccc2c(c1)cc1ccc3cccc4ccc2c1c34`, for which the “activity, negative = inhibition” value was 92.1%.
Still for that read-out and setting: as for `CC(Cc1ccc2c(c1)OCO2)NO` (stereo not given), the figure is -4.17%; as for `ClCBr`, 8.13%.
As for `CCNS(=O)(=O)C(F)(F)C(F)(F)C(F)(F)C(F)(F)C(F)(F)C(F)(F)C(F)(F)C(F)(F)F`, the “activity, negative = inhibition” value is -15.4%.
Consider `N#Cc1c[nH]cc1-c1cccc2c1OC(F)(F)O2`, for which the Potency was 27.3 µM (active).
Turning to `CCCCCON=O`, the “activity, negative = inhibition” value is -10.5%.
`Oc1ccc([C@H]2CNCc3c2ccc(O)c3O)cc1O`: the “activity, negative = inhibition” value is -9.31% [at 42.5 µM].
Turning to `Cc1ccccc1OP(=O)(Oc1ccccc1C)Oc1ccccc1C`, the “activity, negative = inhibition” value was -8.73%.
Regarding `Cc1cnc2c(C(=O)O)c(Cl)ccc2c1`, the “activity, negative = inhibition” value is -1.39%.
On to `CCC[CH2][Sn]([CH2]CCC)([O]C(C)=O)[O]C(C)=O`, for which the Potency was 0.0617 µM (active).
Take `COc1nc(C)nc(NC(=O)NS(=O)(=O)c2ccccc2Cl)n1`: the “activity, negative = inhibition” value is 12.6%.
Still for that read-out and setting: as for `c1ccc(Nc2ccc(Nc3ccccc3)cc2)cc1`, the figure is -20.2%; as for `CC(Cc1ccc(OCC(=O)O)cc1)NCC(O)c1csc(C(F)(F)F)n1` (stereo not given), 21.9%.
The same measure, in the same setting: next, `CNC(=O)Oc1cc(C)cc(C(C)C)c1`: 13.7%; `Clc1ccc(C2(Cn3cncn3)OCCO2)c(Cl)c1`: -9.63%.
With `CC(C)N(C(=O)CCl)c1ccccc1`, the Potency is 15.4 µM (active) and 13.7 µM (active).
`ClSC(Cl)(Cl)Cl`: the “activity, negative = inhibition” value is 1.94%.
`CCOP(=S)(NC(C)C)Oc1ccccc1C(=O)OC(C)C` (stereo not given): the Potency is 30.6 µM (active).
For `c1ccc(N=NNc2ccccc2)cc1`, the Potency entry is “inactive”.
For the compound `O=C1C2(Cl)C3(Cl)C4(Cl)C(Cl)(Cl)C5(Cl)C3(Cl)C1(Cl)C5(Cl)C24Cl` (stereo not given), the Potency is 26.9 µM (active) and 58.5 µM (active).
Regarding `O=NN(CCO)CCO`, the “activity, negative = inhibition” value was 2.45%.
As to `CCCCCCC[CH2][Sn]([Cl])([Cl])[CH2]CCCCCCC`, the Potency was 61.1 µM (active).
With `Nc1ccc(N=Nc2ccccc2)cc1`, the “activity, negative = inhibition” value is 102%.
As for `C=C(C)C(=O)[O][Sn]([CH2]CCC)([CH2]CCC)[CH2]CCC`, the Potency is 0.486 µM (active).
On to `CC(C)(C)c1ccc(OP(=O)(Oc2ccccc2)Oc2ccccc2)cc1`, for which the Potency is 61.5 µM (active).
For the compound `N#Cc1sc2c(=O)c3ccccc3c(=O)c=2sc1C#N`, the Potency is 61.1 µM (active).
As for `BrCC(Br)(Br)Br`, the “activity, negative = inhibition” value was 24%.
Consider `C=CC(=O)[O][Sn]([CH2]CCC)([CH2]CCC)[CH2]CCC`, for which the Potency was 1.37 µM (active).
With `COc1cnc(OC)n2nc(NS(=O)(=O)c3c(OCC(F)F)cccc3C(F)(F)F)nc12`, the “activity, negative = inhibition” value is 0.21%.
For `Nc1ccc(Cl)cc1C(=O)c1ccccc1F`, the “activity, negative = inhibition” value is 12.1% [at 42.5 µM].
Turning to `CCCCCCCCCCCCCCn1cc[n+](C)c1`, the Potency was 1.73 µM (active) and 1.35 µM (active).
As to `N#CC(C#N)=NNc1cccc(Cl)c1`, the Potency was 0.77 µM (active).
For the compound `CN1CCc2cc3c(cc2C1O)OCO3` (stereo not given), the “activity, negative = inhibition” value is 1.09%.
For the compound `CCN(CC)CCN1C(=O)CN=C(c2ccccc2F)c2cc(Cl)ccc21`, the “activity, negative = inhibition” value is -16.3% [at 42.5 µM].
Turning to `[F][Sn]([c]1ccccc1)([c]1ccccc1)[c]1ccccc1`, the Potency was 0.545 µM (active).
On to `Nc1cc(Cl)ccc1Cl`, for which the “activity, negative = inhibition” value was -0.251%.
